# In all, about 310,000 compounds went through this assay and about 14,000 (4.5%) showed an effect of 50% or more. The effect is printed as a negative number. What follows is part of a selection rich in strong results, with near analogues and random picks from the rest.
# Molecular target: human ether-à-go-go-related gene (hERG) potassium channel (human, UniProt Q12809)
# Assay: primary screen, population patch clamp on CHO cells stably expressing hERG; higher = less effect of the substance
# 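Also: peak tail current of the secondary pulse compared with the same well before compound.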
# Chain of human ether-à-go-go-related gene (hERG) potassium channel (Q12809 whole entry, looked up): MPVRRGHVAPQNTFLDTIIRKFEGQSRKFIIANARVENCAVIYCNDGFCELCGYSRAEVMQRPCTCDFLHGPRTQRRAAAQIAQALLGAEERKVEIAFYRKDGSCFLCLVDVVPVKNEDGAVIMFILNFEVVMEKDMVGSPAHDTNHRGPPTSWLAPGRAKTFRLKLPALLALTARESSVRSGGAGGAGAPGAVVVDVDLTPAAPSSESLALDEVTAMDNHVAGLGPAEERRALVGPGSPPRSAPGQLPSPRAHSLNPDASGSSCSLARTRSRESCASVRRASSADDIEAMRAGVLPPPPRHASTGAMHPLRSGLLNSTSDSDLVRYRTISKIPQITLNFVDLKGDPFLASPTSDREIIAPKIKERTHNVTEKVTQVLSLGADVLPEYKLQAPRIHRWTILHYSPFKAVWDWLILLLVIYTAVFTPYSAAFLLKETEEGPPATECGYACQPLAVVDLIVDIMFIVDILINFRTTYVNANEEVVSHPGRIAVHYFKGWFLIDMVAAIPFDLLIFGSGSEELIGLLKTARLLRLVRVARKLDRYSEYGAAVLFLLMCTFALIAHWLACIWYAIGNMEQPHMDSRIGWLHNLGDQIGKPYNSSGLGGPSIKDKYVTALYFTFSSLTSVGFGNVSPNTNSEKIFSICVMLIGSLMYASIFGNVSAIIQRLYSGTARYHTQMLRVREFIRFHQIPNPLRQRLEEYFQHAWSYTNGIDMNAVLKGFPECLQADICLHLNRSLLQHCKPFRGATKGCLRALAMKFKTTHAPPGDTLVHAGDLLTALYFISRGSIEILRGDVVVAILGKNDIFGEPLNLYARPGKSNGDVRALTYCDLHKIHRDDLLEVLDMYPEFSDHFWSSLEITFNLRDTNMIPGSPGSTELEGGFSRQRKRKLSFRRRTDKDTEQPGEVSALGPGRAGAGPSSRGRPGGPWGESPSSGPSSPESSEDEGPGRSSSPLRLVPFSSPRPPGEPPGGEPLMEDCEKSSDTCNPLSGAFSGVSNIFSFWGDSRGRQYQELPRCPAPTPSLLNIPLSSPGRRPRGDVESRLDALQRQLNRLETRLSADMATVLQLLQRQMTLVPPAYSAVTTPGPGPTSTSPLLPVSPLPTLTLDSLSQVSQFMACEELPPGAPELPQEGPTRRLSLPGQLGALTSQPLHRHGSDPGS
row,SMILES,"hERG current change (%, negative = inhibition) at 10uM [%]"
1,O=C(Nc1ccccc1-c1nc2ccccc2s1)C1=COCCO1,0.377
2,CC1CC(c2ccccc2)n2nc(N3C(=O)c4ccccc4C3=O)nc2N1 (stereo not shown),12.4
3,Cc1cc(SCC(=O)NN)c2cc(Br)ccc2n1,-1.57
4,COc1ccc(N2CCN(C(=O)COc3ccc4c(C)cc(=O)oc4c3C)CC2)cc1,20.6
5,CSc1nsc(SC)c1NC(=O)OCCc1ccccn1,-6.18
6,O=C(NCCS(=O)(=O)N1CCN(c2ccc(F)cc2)CC1)c1ccc(Br)o1,-60.1
7,COC(=O)c1ccc(COC(=O)CNC(=O)c2ccco2)cc1,17.3
8,COc1ccc(/C=C2\SC(=O)N(CC(=O)Nc3ccccc3O)C2=O)cc1OC,9.72
9,Cc1cc(Cl)ccc1OCCCC(=O)N1CCOCC1,-25
10,N#Cc1cccc(NC(=O)COC(=O)CCc2ccc(S(=O)(=O)N3CCOCC3)cc2)c1,-60.1
11,CCC(C)CCN1CCN=C1Nc1ccccc1 (stereo not shown),-1.89
12,O=C(O)C1Cc2ccccc2N2CCCC12 (stereo not shown),20
13,O=C(NCCNC(=O)c1cccnc1)c1ccc(Br)cc1,14.6
14,COc1cc(Cl)ccc1OCc1cc(C(=O)N(C)CC2CCCCO2)no1 (stereo not shown),-18.7
15,O=C(CCNC(=O)C1CCN(S(=O)(=O)c2ccccc2)CC1)Nc1cccc(C(F)(F)F)c1,-45.1
16,COc1cc(CNCCSc2nnnn2C)cc(Br)c1OCc1ccccc1.Cl,-56.3
17,CCC1(c2ccc(F)cc2)NC(=O)N(CC(=O)N2c3ccccc3NC(=O)CC2C)C1=O (stereo not shown),-58.4
18,O=C(N/C(=C\c1cccs1)C(=O)N1CCOCC1)c1ccco1,0.17
19,O=C(COC(=O)c1ccc(Br)cc1)Nc1cccnc1Cl,-3.51
20,COc1ccc(/C=N/N=C/c2c[nH]c(=O)c(C#N)c2Nc2ccccc2)cc1,5.81
21,COc1ccc2c(c1)c(=O)cc(-c1ccccc1)n2C,0.0751
22,Cc1nn(CC#N)c(=O)n1-c1ccccc1F,10.8
23,CCOc1cc(C(=O)Nc2ccc(S(=O)(=O)Nc3cc(C)on3)cc2)cc(OCC)c1OCC,-0.904
24,CCN1CCN(C(CNS(=O)(=O)c2ccc(F)cc2)c2cccnc2)CC1 (stereo not shown),-20.5
25,Cc1ccc(NC(=O)N/C=C/c2ccco2)cc1C,-1.57

row,SMILES,"hERG current change (%, negative = inhibition) at 10uM [%]"
1,CN(C)CCCNCCCNC(=O)/C(=N\O)c1ccccc1,6.64
2,COc1ccc(C2C(C(=O)O)CCC(=O)N2c2ccc(C)cc2)cc1OC (stereo not shown),-10.6
3,CCCn1c(SCC(=O)Nc2c(C)cccc2CC)nnc1C(C)C,3.71
4,CCOc1ccc2[nH]c(=O)c(CN(CCO)C(=O)c3ccccc3F)cc2c1,-0.495
5,CCN1CCN(c2ccc(S(=O)(=O)N3CCCCC3)cc2NC(=O)c2ccccc2)CC1,-46
6,O=C(NCCc1ccco1)C(=O)NCC1OCCCN1S(=O)(=O)c1ccccc1 (stereo not shown),-1.76
7,COc1cccc(NC(=O)CN2CCC(C)CC2)c1,1.52
8,CC(C)CCn1c(NCCN(C)C)nc2c1c(=O)[nH]c(=O)n2C,-23.2
9,OCCNc1ncnc2c1c(-c1ccccc1)c(-c1ccccc1)n2Cc1ccco1,-44.9
10,O=C(NC1=NCCS1)C1CC2CCC1C2 (stereo not shown),2.05
11,CN(CC(=O)Nc1ccccc1C(F)(F)F)C(=O)c1ccc(-c2ccc(Cl)cc2)o1,-13.7
12,CN(CC(=O)Nc1ccc(F)cc1)C(=O)COc1ncnc2ccccc12,-19.3
13,N=c1c2c(-c3ccccc3)c(-c3ccccc3)n(Cc3ccccc3)c2ncn1CCCn1ccnc1,-71.2
14,Cc1ccccc1NC(=O)NCCCN1CCN(C)CC1,28.1
15,CN(C)/C=N/c1[nH]ncc1C#N,16
16,O=c1c2cc(NC(=S)NC3CCCC3)ccc2nc2n1CCCCC2,-59.6
17,CCOc1ccc(S(=O)(=O)N(C)c2ccc(OCC(=O)NCc3cccnc3)cc2)cc1,-21.5
18,CCOC(=O)c1ccc2nc(NC(NC(C)=O)(C(=O)OC)C(F)(F)F)sc2c1 (stereo not shown),13.6
19,O=C1CCCC2=C1C(c1ccncc1)c1c(nc(SCc3ccccc3)[nH]c1=O)N2 (stereo not shown),17.7
20,Cc1ccnc(NCn2nnc3ccccc32)c1,7.69
21,Cl.Cn1c(=N)n(CC(O)c2cccs2)c2ccccc21 (stereo not shown),-39.9
22,Cc1ccc(C(=O)CCC(=O)N2CCN(c3ccc(F)cc3)CC2)cc1,-10.1
23,O=C(CSc1ncnc2ccccc12)NCC(=O)c1ccccc1,1.57
24,CCOc1cc(CNc2ccc3c(c2)OCCO3)cc(Br)c1OCC(N)=O,-17.6
25,COc1ccc(CC(C)N2CCN(c3cccc(C(F)(F)F)c3)CC2)cc1OC (stereo not shown),-65.9

row,SMILES,"hERG current change (%, negative = inhibition) at 10uM [%]"
1,O=C(/C=C/c1cccnc1)c1ccc([N+](=O)[O-])cc1,-42.3
2,CN1CCC(NC(=O)Nc2cccc(C(F)(F)F)c2)CC1,-0.705
3,COc1ccccc1C1=NOC(C)(c2sc(-c3ccccc3)nc2C)C1 (stereo not shown),21.7
4,O=C(c1cccc(S(=O)(=O)N2CCN(c3ccccc3)CC2)c1)N1CCCCCCC1,-33.4
5,Cc1ccc(CN2CCN(CC(=O)N3CCC(C(N)=O)CC3)C2=O)cc1,5.43
6,C=CCn1c(CCNC(=O)c2ccccc2F)nnc1SCC(=O)Nc1ccc(OC)cc1,3.94
7,Cc1cccc(-n2cc(CN3CCN(C(=O)c4ncn[nH]4)CC3)c(-c3cccc(F)c3)n2)c1,-16.5
8,Cn1c(O)c(C=Nc2ccccc2-c2ccccc2)c(=O)n(C)c1=O,4.4
9,Cc1cc2ccc3ccccc3c2cc1CN(C)C.Cl,-51.9
10,COc1cc(CN(C)CCc2ccccc2)ccc1OCc1ccccc1,-72
11,N#C/C(=C\C=C\c1ccccc1)c1nc(-c2ccc3c(c2)OCO3)cs1,-3.96
12,COc1cc(OC)c(CN2CCCCCCC2)cc1Br,-22.4
13,Cc1ccc(CNC(=O)Nc2ccccc2)n1C,12.3
14,CCOc1ccc(-n2c(SCC(N)=O)nc3c(c2=O)SCC3)cc1,12
15,COc1ccc(C(=O)Nc2ccnn2C2CCN(CCC(C)c3ccc(C)o3)CC2)cc1 (stereo not shown),-67
16,Cc1ccc(OCCCCNC2CCCC(C)C2C)c(C)c1.O=C(O)C(=O)O (stereo not shown),-56.9
17,CC1(C)O[C@@H]2[C@H](O1)[C@@H](COS(=O)(=O)[O-])O[C@H]2n1cnc2c(N)ncnc21.[K+],15.7
18,Cc1ccc(-c2cccc(C(=O)NCc3ccccc3)n2)c2ccccc12,17.8
19,CCOc1ccc(CN2CCN(C3CCSCC3)CC2CCO)cc1 (stereo not shown),-74.3
20,CN(C)CCn1c(=O)n(Cc2ccco2)c(=O)c2c3c(sc21)CCCCC3,-50.4
21,Cc1cccn2c(=O)c3cc(C(=O)NCc4ccco4)c(=N)n(C4CCCC4)c3nc12,-78.8
22,Cc1cc2oc(C(=O)NC3CCS(=O)(=O)C3)c(C)c2cc1C (stereo not shown),2.69
23,CN1CCN(c2ccc(NC(=O)c3ccc(-c4ccc(Br)cc4)o3)cc2)CC1,0.645
24,CCOC(=O)N1CCC(N2C(=O)c3ccccc3C2Nc2ccc(S(=O)(=O)N3CCCCC3)cc2)CC1 (stereo not shown),-58
25,CCOc1cccc2sc(N3CCN(C(=O)c4ccc5ncsc5c4)CC3)nc12,2.18

row,SMILES,"hERG current change (%, negative = inhibition) at 10uM [%]"
1,COCC1CCCCN1C(=O)c1cccc(OC2CCN(S(C)(=O)=O)CC2)c1 (stereo not shown),14.7
2,COc1ccccc1/C=C/C=N/NC(=O)CN1CCN(S(=O)(=O)c2ccc(C)cc2)CC1,-50.2
3,COc1cccc(/C=C/c2ccc3cccc(O)c3n2)c1,14.8
4,COc1ccc(C2/C=C\CN(S(=O)(=O)/C=C/c3ccccc3)[C@H](Cc3ccccc3)C(=O)N2Cc2ccc(F)cc2)cc1 (stereo partly shown),8.05
5,CCOC(=O)N1CCN(C(=O)C2CCCN(S(=O)(=O)c3ccc(OCC)cc3)C2)CC1 (stereo not shown),-46.2
6,Cc1oc2c(C)c3oc(=O)c(CCC(=O)NCCCN4CCCC4=O)c(C)c3cc2c1C,-14.8
7,CCOc1ccc(CN2CCCC(CNC(=O)c3ccc(F)cc3)C2)cc1CO (stereo not shown),-68.1
8,O=C(CNC(=O)N1CC(=O)Nc2ccccc21)Nc1nccs1,12
9,COc1ccccc1C(=O)NC(=S)Nc1ccc(N2CCOCC2)c(Cl)c1,13.1
10,O=C(O)C(=O)O.Oc1ccccc1NCC(O)Cn1ccc2ccccc21 (stereo not shown),13.4
11,Cc1ccc(OC(C)c2nnc(N)s2)cc1Cl (stereo not shown),-2.12
12,CCCCCCCSc1nnc(-c2ccccc2N)c(=O)[nH]1,6.86
13,Cc1cccn2c(=O)c3cc(C(=O)NCC4CCCO4)c(=N)n(C4CCCCC4)c3nc12 (stereo not shown),-77.3
14,CCCCC1=CC2=CC(=O)C(C)(OC(=O)CC)C(=O)C2=CN1C1CCCCC1 (stereo not shown),-38
15,CN1CCC(=O)N([C@H](CSc2ccc(Br)cc2)c2ccccc2)CC1,-83.7
16,CCCNC(=O)c1cccc(COCC(F)(F)F)c1,-2.57
17,CCOc1ccc(/C=N/NC(=O)NC23CC4CC(CC(C4)C2)C3)cc1O,-10.9
18,COc1ccc(CCNC(=O)C2CCN(C(=O)c3ccc(Cl)cc3)CC2)cc1,-12.8
19,COC(=O)Cc1ccc(O)c(N)c1,9.82
20,CC(C)NC(=O)C1CCN(C2CCN(CC3CC=CCC3)CC2)CC1 (stereo not shown),-15
21,Cc1ccccc1CSCCNC(=O)CSCc1ccc([N+](=O)[O-])cc1,-51.3
22,COc1ccc2c(c1OC)C(=O)N(C(C)C(=O)O)C2=O (stereo not shown),10.1

# — PMC4336329 (PLoS ONE, 2015)
